Screens as filed in PubChem.
Rows were chosen to be rich in hits. Some 19% of all compounds tested hit in one or more screens of this group.
IL1B secr inh: qHTS for Inhibitors of Inflammasome Signaling: IL-1-beta AlphaLISA Primary Screen. THP-1 LPS/ATP IL-1B secretion, AlphaLISA, 16 h; stronger effect = lower value. activity change, % at 57.5 µM. hit rate 4.7% among 360,000. AID 743279, 2014; in the data active = activity change below about -50%; inconclusive = mostly about -30% to -49%
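THP-1 cells pretreated 1 hr with compounds (up to 57.5 uM final), then stimulated with LPS (250 ng/mL final) plus ATP (1.25 mM final); secreted IL-1B measured by AlphaLISA after 16 hr, decreased signal indicating inhibition.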
TDP1 cell CPT: qHTS for Inhibitors of human tyrosyl-DNA phosphodiesterase 1 (TDP1): qHTS in cells in presence of CPT; chicken DT40 Tdp1-/-;hTDP1 cells + 20 nM CPT, ATP luminescence, 48 h; Potency, µM (top dose mostly 46.2 µM), for the others: top-dose activity change, negative = growth inhibition, most hits filed as inhibitors; hit rate 12% among 420,000; also: potency is read from the fitted curve at half-maximal effect; nearly all actives have a fitted effect of over 55% in size
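Cell growth measured by CellTiter-Glo luminescence after a minimum 48 h, 37 C compound exposure with 20 nM CPT in Tdp1-knockout DT40 cells stably expressing hTDP1, seeded 400/well; qHTS titration format.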
HT1080 IDH1KD tx: qHTS for induction of synthetic lethality in tumor cells producing 2HG: qHTS for the HT-1080-IDH1KD cell line; HT-1080 IDH1 knockdown viability, ATP luminescence, 48 h; hit rate 2% among 360,000; Potency, µM (doses to about 46.1 µM), inactives show top-dose activity, negative = toxicity, hits mostly cytotoxic;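 also: potency is read from the fitted curve at half-maximal effect; 0% = DMSO wells and -100% = cell-free medium wells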
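Assay cells: HT-1080 with IDH1 knockdown, 750 per well, RPMI/5% FBS. Exposure: 48 h at 37 °C following 2 h pre-incubation. Read: CellTiter-Glo luminescence; fitted concentration-response, curve class assigned.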
DT40 TDP1 no CPT: qHTS for Inhibitors of human tyrosyl-DNA phosphodiesterase 1 (TDP1): qHTS in cells in absence of CPT; DT40 Tdp1-/- hTDP1 cells, no CPT, ATP luminescence, 48 h; Potency, µM (series often up to 46.2 µM), for inactives: at the top dose activity change, negative = growth inhibition, actives largely listed as inhibitors; hit rate 15% among 420,000; AID 686978, 2013; also: potency is read from the fitted curve at half-maximal effect; nearly all actives have a fitted effect of over 55% in size
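Chicken DT40 Tdp1-/- cells stably complemented with human TDP1 were seeded at 400 cells/well with DMSO in place of 20 nM camptothecin. After compound pinning, cells grew at least 48 hr at 37 °C; viability read by CellTiter-Glo luminescence.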
HT1080NT lethal: qHTS for induction of synthetic lethality in tumor cells producing 2HG: qHTS for the HT-1080-NT fibrosarcoma cell line; HT-1080-NT fibrosarcoma viability, CellTiter-Glo ATP luminescence, 48 h; Potency, µM (doses to about 46.1 µM), without a hit: top-dose activity, negative = less viability, actives largely listed as cytotoxic; hit rate 1.6% among 360,000;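 also: NT is the 2HG producing partner of a matched IDH1 knockdown line; potency is read from the fitted curve at half-maximal effect; 0% = DMSO-treated cells and -100% = media-only wells without cells; nearly all actives have a fitted effect of over 55% in size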
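Compounds were tested in concentration-response format on HT-1080-NT cells for 48 hours at 37 degrees C. Cell viability came from CellTiter-Glo luminescence; curves were classified by r2, response magnitude and activity.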
Starred values were filed as active, the others as inactive; ? = inconclusive; · = not tested or not shown; [ ] = another dose, or the depositor's remark. Unless noted, calls follow the shape of the dose curve; as a rule, active = well fitted curve in the direction sought with a large enough effect; inconclusive = small, poorly fitted or top-dose-only effect, or another doubt; inactive = no such curve, though single readings can be large; an effect the other way counts as inactive or inconclusive. Unless noted, % is scaled to controls: 0 for no effect and ±100 for the full control effect.

SMILES	IL1B secr inh	TDP1 cell CPT	HT1080 IDH1KD tx	DT40 TDP1 no CPT	HT1080NT lethal
CCOc1ccc(NC(=O)c2sc3nc4n(c(=O)c3c2C)CCCC4)cc1	·	21µM*	·	13µM*	·
CCOC(=O)C(NCCCCl)c1ccccc1 (stereo unspecified)	18	13%	22%	4%	18%
N=C(N)SCc1ccc(Cl)cc1Cl	-101*	23µM*	-20%	18µM*	-19%
O=C1CCCC2=C1C1(CCCC1)N=C(Nc1nc3ccccc3s1)N2	17	?	12%	?	10%
Cc1c(NC(=O)c2cc(-n3cnnc3)ccc2Cl)cccc1-c1nc2ccccc2o1	-11	-13%	4%	?	0%
CN(C)CCN(C(=O)c1ccc(S(=O)(=O)N(C)C)cc1)c1nc2cc3c(cc2s1)OCCO3	8	0%	7%	-26%	3%
C=CCn1c(C(C)NC(=O)COC)nc2ccccc21 (stereo unspecified)	1	-6%	3%	-17%	27%
COc1ccccc1NS(=O)(=O)c1ccc(N/N=C/c2c(C)nn(-c3ccccc3)c2N2CCCC2)c([N+](=O)[O-])c1	-24	?	7%	6.5µM*	-1%
Cc1cc(C(=O)Nc2ccccc2-c2nc(CNC(=O)C3(C)CCCCC3)c(C)o2)c(C)o1	·	-10%[9.04 µM]	·	2%	·
COC1OCC(O)C(OC(=O)c2ccccc2)C1OC(=O)c1ccccc1 (stereo unspecified)	-2	?	-4%	?	0%
O=C(Nc1ccc(Br)cc1)Nc1ccccc1F	-66*	15µM*	-17%	15µM*	-2%
Cc1ccc(C(=O)Nc2nnc(SCc3cc(=O)n4ccc(C)cc4n3)s2)cc1	·	5%	·	-15%	·
CCCn1c(SCC(=O)c2c(N)n(C3CC3)c(=O)[nH]c2=O)nnc1-c1ccncc1	15	1%	8%	5%	-3%
Clc1ccc(C2=Nn3c(nnc3-c3cc(-c4ccccc4)n[nH]3)SC2)cc1	9	?	?	18µM*	-5%
O=C(COc1cccc(NC(=O)c2ccccc2)c1)c1ccccc1	-8	16µM*	-16%	?	-2%
Cc1ccc(C(=O)N[C@H](C(=O)OCc2cc(=O)oc3cc(C)ccc23)C(C)C)cc1	24	-9%	14%	?	9%
CC(NC(=O)c1ccc2nc(CCc3ccccc3)oc2c1)c1ccccc1 (stereo unspecified)	·	21µM*	·	?	·
CCN(CC)c1ccc(/C=N/NC(=O)c2ccoc2C)c(O)c1	144	13µM*	5.2µM*	3.3µM*	?
CCc1cccc(NC(=O)CSc2ncc3c(n2)-c2ccccc2N(CC)S3(=O)=O)c1	·	-32%	·	-30%	·
CC(=O)NNC(=S)NC(=O)c1cccc([N+](=O)[O-])c1	0	4%	-21%	-30%	-16%
CCOc1ccccc1CNC(=O)c1cc2c(=O)n(Cc3cccnc3)ccc2nc1C	·	?	·	-29%	·
O=C(NCCc1ccc(Cl)cc1)C1COc2ccccc2C1 (stereo unspecified)	·	-11%	·	-24%	·
CCC(=O)Nc1nc(C)c(-c2csc(Nc3ccccn3)n2)s1	-96*	?	?	?	?
COc1cc2c(cc1OC)C(SC)=NC1(CCCC1)C2	?	16µM*	-7%	15µM*	-24%
CCOc1ccc(S(=O)(=O)NCc2ccccc2Cl)cc1C(N)=O	-58*	?	-9%	?	2%
SMILES	IL1B secr inh	TDP1 cell CPT	HT1080 IDH1KD tx	DT40 TDP1 no CPT	HT1080NT lethal
CCN(CC)c1ccc2c(C)c(Cl)c(=O)oc2c1	19	-2%	-4%	?	-12%
CCCn1c(SCC(=O)Nc2cccc(S(=O)(=O)N3CCCC3)c2)n[nH]c1=O	7	2%	-4%	-19%	-3%
O=Nc1c(O)[nH]c2ccc(Cl)c(Cl)c12	-95*	?	?	?	?
Cc1cc(C)c(NC(=O)c2cc(S(=O)(=O)N3CCC4(CC3)OCCO4)ccc2F)c(C)c1	·	-22%	·	?	·
CCCn1nnc(NC(=S)NC(=O)c2ccccc2OC)n1	-5	?	8%	18µM*	12%
O=C(Nc1ccc(N2CCCC2)cc1)c1cc2ccccc2o1	-11	-9%	7%	?	5%
CCOC(=O)N1CCN(C(=O)CN(c2cccc(Cl)c2C)S(=O)(=O)c2ccc(C)cc2)CC1	·	21µM*	·	?	·
CCOc1ccc(CCN2C(=S)N([C@@H](Cc3ccccc3)CN3CCCC3CN3C(=S)NC[C@@H]3Cc3ccccc3)C[C@@H]2Cc2ccc(O)cc2)cc1 (stereo partly specified)	-4	21µM*	3%	23µM*	-8%
O=C(NNC(=O)c1cccc(O)c1)Nc1ccc([N+](=O)[O-])cc1	17	-15%	-2%	-19%	-1%
O=C(O)c1ccc(-c2nc(-c3ccccc3Cl)cs2)cc1	37	4%	-16%	-24%	-24%
O=C(NCc1ccco1)c1ccc(C(=O)NCc2ccco2)s1	-17	?	20%	26µM*	13%
CCOc1ccc(NC(=O)NC(=O)N(C(C)C)S(C)(=O)=O)cc1	28	?	3%	-11%	14%
Cc1ccccc1C(=O)NC1CC2CCCC(C1)N2Cc1ccc(Cl)cc1 (stereo unspecified)	?	-21%	-1%	?	-8%
O=C(COC(=O)C1CC2C=CC1C2)Nc1cccc(S(=O)(=O)N2CCOCC2)c1 (stereo unspecified)	-6	-16%	-1%	-22%	3%
CC(C)CCNC(=O)CCC(=O)NNc1nc2ccccc2c2nc(-c3ccccc3)nn12	-2	21µM*	-8%	21µM*	-12%
COc1ccc(NC(=O)CN2CCC(C(N)=O)(N3CCCCC3)CC2)c(OC)c1	31	14%	5%	5%	-2%
Cc1cccnc1NC(=O)c1ccc(S(=O)(=O)N2CCCCCC2)cc1	-4	-10%	10%	-9%	-1%
CC(=O)Oc1cc2c(C(=O)NCCCN3CCOCC3)c(C)oc2c2ccccc12	17	15µM*	?	21µM*	?
C(=C\c1sc(Nc2ccccc2)n[n+]1-c1ccccc1)/c1ccccc1	-98*	5.2µM*	-8%	8.2µM*	-6%
CC1(C(=O)NS(=O)(=O)c2ccccc2)CCN1C(=O)c1ccccc1CCc1ccccc1 (stereo unspecified)	22	11%	0%	-1%	1%
O=C(N/N=C/c1cc(Br)ccc1O)C(c1ccncc1)N1CCOCC1 (stereo unspecified)	90	4.1µM*	?	8.2µM*	-18%
